In all, about 200,000 compounds went through this assay and about 520 (0.26%) were called active.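 How the source made its calls: active means tissue-nonspecific alkaline phosphatase inhibition above about 50% at 20 µM in the single-dose screen (limit read from the data); inactive means the rest.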 This excerpt belongs to a sample that is enriched for actives.

Chain of Alkaline phosphatase, tissue-nonspecific isozyme (Homo sapiens) (P05186 whole entry, looked up): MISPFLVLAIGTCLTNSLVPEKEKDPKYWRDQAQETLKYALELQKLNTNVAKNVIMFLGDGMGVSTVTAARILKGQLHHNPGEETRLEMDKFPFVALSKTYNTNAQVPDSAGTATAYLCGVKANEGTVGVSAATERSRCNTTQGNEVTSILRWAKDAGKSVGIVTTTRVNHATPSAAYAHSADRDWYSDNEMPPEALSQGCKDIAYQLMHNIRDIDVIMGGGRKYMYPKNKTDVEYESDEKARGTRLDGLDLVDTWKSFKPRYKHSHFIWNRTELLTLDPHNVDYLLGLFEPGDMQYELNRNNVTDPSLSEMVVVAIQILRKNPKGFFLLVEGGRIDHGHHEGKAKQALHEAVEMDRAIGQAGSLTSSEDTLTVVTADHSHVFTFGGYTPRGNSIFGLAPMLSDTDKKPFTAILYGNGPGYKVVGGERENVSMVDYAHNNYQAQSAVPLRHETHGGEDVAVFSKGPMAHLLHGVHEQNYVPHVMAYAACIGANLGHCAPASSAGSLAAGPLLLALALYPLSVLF

The experiment has as its target Alkaline phosphatase, tissue-nonspecific isozyme (Homo sapiens) (UniProt P05186). In words: human TNAP enzyme inhibitors, primary screen, biochemical, luminescent, no phosphate acceptor, uHTS (AID 1012).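 Further: 0% = DMSO negative control and 100% = EDTA positive control.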 The conditions noted are these: purified TNAP, CDP-star luminescence, 30 min; at 20 µM; active compounds read high.
Broadly, the inhibition is the relative decrease from the control value, in per cent. `Cn1cnnc1Sc1ccc(S(C)(=O)=O)cc1[N+](=O)[O-]`: the inhibition is -1.9% (inactive). In the case of `COCCn1c(N)c(N(Cc2ccccc2)C(=O)C2CCCCC2)c(=O)[nH]c1=O` it was -0.9% (inactive); in that of `Cc1cc(C)c(C#N)c(SCC(=O)NN2CC(=O)N(c3ccccc3F)CC2=O)n1`, -6.4% (inactive). Take `COC(=O)[C@H]1Cc2cnoc2C[C@]1(C)C(=O)O`: the inhibition is -8% (inactive). In the case of `CCOc1cc(/C=C(/C#N)c2ccc(Cl)cc2)cc(Cl)c1OCC(=O)O` it was -8.1% (inactive); in that of `O=C(COC(=O)CSc1nnc(-c2ccc(Cl)cc2)o1)Nc1cc(Cl)cc(Cl)c1`, -10.5% (inactive).

With `Clc1ccc(-c2ncc3ccccn23)c(Cl)c1`, the inhibition was -7.2% (inactive). `CCCOc1ccccc1-c1nc(SCCC(=O)O)n[nH]1`: the inhibition was 8.1% (inactive). In the case of `CC(Oc1ccccc1)C(=O)Nc1oc(-c2ccco2)c(-c2ccco2)c1C#N` (stereo unspecified) it was -18.5% (inactive); in that of `O=C(c1ccc(OC2CCN(Cc3ccccn3)CC2)cc1)N1CCCCCC1`, -6% (inactive). The value for `O=C(COC(=O)c1cnccn1)Nc1cccc2ccccc12` was -10% (inactive); that for `Cc1ccc(S(=O)(=O)N2CCC(C(=O)N[C@@H](C)C(=O)NCc3ccco3)CC2)cc1` was -10% (inactive); that for `Cc1cc(C)n2nc(SCC(=O)NC(=O)NCc3ccco3)nc2n1` was -9.4% (inactive). In the case of `CC1CCC(NC(=O)C2c3ccccc3C(=O)N2Cc2ccc3c(c2)OCO3)CC1` (stereo unspecified) it was -16.3% (inactive).

For the compound `COc1ccc(Cl)cc1NC(=O)[C@@H]1CCCN1C(=O)c1cccs1`, the inhibition is -0.4% (inactive). The value for `CC(C)OC(=O)Cn1nc(C(F)(F)F)c2c1CCCC2` was 0.5% (inactive). The value for `COCCNC(=O)c1ccccc1NS(=O)(=O)c1ccc(C)c([N+](=O)[O-])c1` was -7.3% (inactive); that for `COC1=CCC2([N+](=O)[O-])CN(CC(=O)O)CC1([N+](=O)[O-])C2` (stereo unspecified) was -11.9% (inactive). In the case of `CCCC(=O)Nc1nnc(-c2ccccc2)o1` it was -7.1% (inactive); in that of `CCOC(=O)c1c(NC(=O)C2CCN(S(=O)(=O)c3ccc(Cl)cc3)CC2)sc2c1CCCC2`, -6% (inactive).

With `CN(Cc1cc2cc(F)ccc2[nH]1)Cc1nc(-c2cnccn2)no1`, the inhibition was -8.7% (inactive).

With `COc1ccc(S(=O)(=O)NCC2CCCN(C(=O)c3occc3C)C2)cc1` (stereo unspecified), the inhibition is -4.9% (inactive). In the case of `CCN(c1ccccc1)S(=O)(=O)c1ccc(N)cc1` it was -17.8% (inactive); in that of `CC(C)c1ccc(Nc2nnc(SCC(=O)c3nnc(-c4ccccc4)o3)s2)cc1`, -1.3% (inactive). The value for `Cc1cs/c(=N\N=C\c2ccc(O)cc2)n1Cc1ccco1` was -18.1% (inactive).

`Cc1ccc(C(=O)OC2CCCN(C)C2)cc1` (stereo unspecified): the inhibition was -10.2% (inactive). In the case of `Cc1ccnc2nc(C(=O)Nc3nnc(-c4ccccc4)o3)nn12` it was 52.3% (active); in that of `S=c1[nH]nc2c3c4c(sc3ncn12)CCCC4`, 58% (active); in that of `O=C1COc2ccc(C(=O)COC(=O)C3CC(O)CN3S(=O)(=O)c3ccc(Cl)cc3)cc2N1` (stereo unspecified), -11.9% (inactive). In the case of `CCCN(CC1COc2ccccc2O1)C(=S)Nc1ccc(C)cc1` (stereo unspecified) it was -16% (inactive); in that of `NS(=O)(=O)c1ccc(NC(=S)NC(=O)c2cccnc2)cc1`, -3.6% (inactive). In the case of `CCN1CCN(c2ccc(NC(=O)c3cnccn3)cc2)CC1`, the inhibition is -10.4% (inactive). Consider `c1ccc2c(NC3C4CC5CC(C4)CC3C5)nc(N3CCOCC3)nc2c1` (stereo unspecified), for which the inhibition was -15.9% (inactive). With `COc1ccc(C)cc1NC(=O)NCc1ccccn1`, the inhibition is -12.1% (inactive). The value for `O=Cc1ccc(Oc2cccc(C(F)(F)F)c2)nc1` was -8.3% (inactive); that for `COc1nc(N(C)C)nc(N2CC(=O)N(CCNS(=O)(=O)c3ccc(C)cc3)C2=N)n1` was -3.4% (inactive); that for `CCOC(=O)NC(=O)C(=CNc1cccc(OC)c1)C(=O)NC(=O)OCC` was -10.1% (inactive).

As for `CC(=O)NC(Cc1ccccc1)C(=O)NC1CCN(c2ncccc2[N+](=O)[O-])CC1` (stereo unspecified), the inhibition is -1.2% (inactive). With `O=C(CSc1nnc(C2CC2)n1Cc1ccccc1)Nc1cccnc1Cl`, the inhibition was -1.5% (inactive). `CC(=O)N1C(C)c2ccccc2C(C)(C)CC12CCCCC2` (stereo unspecified): the inhibition was 2.5% (inactive). For `S=c1[nH]nc(-c2ccco2)n1/N=C/c1ccc(Br)s1`, the inhibition was 58.4% (active). In the case of `COc1ccc(N2C(=O)CC(Sc3n[nH]c(-c4ccc(C)cc4)n3)C2=O)cc1` (stereo unspecified), the inhibition was 43.8% (inactive). The value for `Cc1cc(NC(=O)CN2C(=O)NC(C)(CCc3ccccc3)C2=O)no1` (stereo unspecified) was -3% (inactive); that for `CN(C(=O)CSc1nncc2ccccc12)C1CCCCC1` was -7.3% (inactive). As to `CC(C)(C)OC(=O)N1CCC(NC(=O)c2[nH]cnc2C(=O)N[C@@H](Cc2ccccc2)C(=O)OCc2ccccc2)CC1`, the inhibition was -3.5% (inactive). The value for `CC(C)(C)C1CCC(=NNC(=O)c2ccc(Br)o2)CC1` (stereo unspecified) was 4.2% (inactive). In the case of `COc1ccc(-c2[nH]ncc2CN(C)Cc2c(C)n[nH]c2C)c(OC)c1` it was -8.9% (inactive); in that of `NS(=O)(=O)c1ccc(NC(=S)NC(=O)c2cccc(Br)c2)cc1`, 57.3% (active). In the case of `CCC(C)NC(=O)CSC1=Nc2ccccc2C2=NC(CCC(=O)NCc3ccco3)C(=O)N12` (stereo unspecified) it was -11% (inactive); in that of `COc1ccc(-c2cc(C3CCN(c4ncccc4[N+](=O)[O-])CC3)[nH]n2)cc1`, 59.7% (active). `Cc1c(CCO)sc[n+]1CC(=O)OC12CC3CC(CC(C3)C1)C2`: the inhibition was 55.5% (active). With `CCOc1ccc2nc(C(=O)N3CCCC(C)C3)sc2c1` (stereo unspecified), the inhibition is 1.7% (inactive).

For the compound `CCOc1ccc(C(=O)NC2CCN(CC(=O)NCc3cccs3)CC2)cc1`, the inhibition was -4.7% (inactive). On to `CCCCN(C)c1ccc([N+](=O)[O-])cc1`, for which the inhibition is 13.3% (inactive). The value for `CCN1CCN(C(=O)c2ccc(CN(c3ccc(C)c(C)c3)S(C)(=O)=O)cc2)CC1` was -5.1% (inactive); that for `O=C(NCc1ccc(F)cc1)C(c1ccccc1)N(C(=O)c1csnn1)C1CC1` (stereo unspecified) was -11.9% (inactive); that for `Cc1ccc(CN2CCN(Cc3cn(C)nc3-c3ccccc3)CC2CCO)o1` (stereo unspecified) was -8.9% (inactive). `COc1cc(N/C=C2\CC(=O)NC(C)=C2C#N)cc(OC)c1OC`: the inhibition was -1.1% (inactive).

On to `COc1ccc(-c2[nH]ncc2CN(Cc2nccn2C)C(C)C)cc1F`, for which the inhibition was -9.7% (inactive). Consider `COc1cccc(NC(=S)NC(=O)c2c(Cl)c(C)nn2C)c1`, for which the inhibition is 12.5% (inactive).

In the case of `c1nnc2c3c4c(sc3ncn12)CCC4`, the inhibition is -10.6% (inactive). In the case of `CC1=NN(c2ccccc2)C(=O)C1C(=O)c1ccc([N+](=O)[O-])cc1` (stereo unspecified) it was -4.4% (inactive); in that of `Cc1ccc(NC(=O)C2CCCN(S(=O)(=O)c3c(C)noc3C)C2)c(C)c1` (stereo unspecified), -3.2% (inactive). In the case of `CCOc1cc(N2CCOCC2)c(OCC)cc1NC(=O)c1ccc(C)s1` it was -8.9% (inactive); in that of `CCOc1ccc(/C=N/NC(=O)C(C)Sc2ccccn2)cc1OCC` (stereo unspecified), -5.3% (inactive). In the case of `CCn1c(CNS(=O)(=O)c2ccc(Cl)cc2)n[nH]c1=S` it was 24.7% (inactive).

Consider `COc1ccc(-c2[nH]ncc2CN(C)Cc2cccnc2)c(F)c1`, for which the inhibition was 64.9% (active). The value for `O=C(CSc1nc(O)c(Cc2ccccc2)c(=O)[nH]1)Nc1nc2c(s1)CCCC2` was -7.1% (inactive); that for `COc1cc2c3c(c1)/C(=C1/SC(=S)NC1=O)C(=O)N3C(C)(C)C=C2C` was 21.4% (inactive); that for `CC(C)CNC(=S)Nc1ccc(F)cc1` was -5.6% (inactive).

`CC1Cc2ccccc2N1C(=O)CSc1nnc(-c2ccc(S(=O)(=O)N3CCCC3)cc2)n1C` (stereo unspecified): the inhibition is -5.8% (inactive). The value for `CCCC(c1nnnn1C(C)(C)C)N1CCN(Cc2ccccc2)CC1` (stereo unspecified) was -1.2% (inactive); that for `Cc1ccccc1C(=O)Nc1ccc(N2CCCCCC2)cc1` was -10.8% (inactive). In the case of `COc1ccc(C2=NN(c3ccccc3)C(c3cccs3)C2)cc1` (stereo unspecified) it was -20.3% (inactive). In the case of `CCOc1ccc(/C=N/OCC(=O)NCc2cccs2)cc1` it was 2.3% (inactive); in that of `O=C(NNC(=S)NC1CCCCC1)c1ccccc1Cl`, -122% (inactive); in that of `COc1ccc(Cc2n[nH]c(=S)n2NC(=O)Nc2ccc(C)cc2)cc1`, -16.9% (inactive). Take `CCc1nnc(NC(=O)c2nc3nccc(C)n3n2)s1`: the inhibition is -1.7% (inactive).

As for `CN(c1ccccc1)S(=O)(=O)c1ccc(Cl)c(C(=O)OCC(N)=O)c1`, the inhibition is -4.4% (inactive).

For the compound `Cc1cc2c(cc1C)[n+](C)cn2CC(O)COCC1CC=CCC1` (stereo unspecified), the inhibition was -9.6% (inactive). `CCOC(=O)c1cc2c(=O)[nH]c(C(Cl)(Cl)Cl)nc2o1`: the inhibition is -11% (inactive).

On to `COc1ccc(OC)c(S(=O)(=O)Nc2cccc(-c3ccc4nncn4n3)c2)c1`, for which the inhibition was -5.3% (inactive). As to `O=C(COC(=O)/C=C/c1cn(-c2ccccc2)nc1-c1cccnc1)Nc1ccc(Cl)cc1Cl`, the inhibition was -8.8% (inactive). On to `N#C/C=C(/c1ccc(F)cc1)N1CCOCC1`, for which the inhibition is -8.3% (inactive). As to `O=C(CSc1nnc(-c2ccncc2)n1-c1ccc(Cl)cc1)Nc1ccc(C(=O)O)cc1`, the inhibition was 0.2% (inactive).

On to `O=C(Cc1ccccc1)Nc1cccc(C(=O)N/N=C/c2ccco2)c1`, for which the inhibition is -4.3% (inactive). In the case of `CCn1c(SCC(=O)Nc2nccs2)nnc1-c1ccco1` it was 37.9% (inactive). In the case of `COc1ccccc1C1=Nc2cccc3cccc(c23)N1`, the inhibition is -4.6% (inactive). In the case of `CN(C)CCCN1C(=O)CSC1c1ccc([N+](=O)[O-])cc1` (stereo unspecified) it was -4.5% (inactive); in that of `C=CCn1c(CCNC(=O)c2cccs2)n[nH]c1=S`, -3.9% (inactive). The value for `COc1ccc(-c2nc(CN3CCN(c4ncccn4)CC3)c(C)o2)cc1C` was -13.8% (inactive).

For the compound `O=C(NCCc1ccccc1)C1CCC(Cn2c(=O)c3ccccc3n(Cc3cccnc3)c2=O)CC1` (stereo unspecified), the inhibition is -0.3% (inactive).

On to `COc1ccc(N2C(=O)CC(Nc3ccc(F)cc3)C2=O)c([N+](=O)[O-])c1` (stereo unspecified), for which the inhibition is -5.2% (inactive). The value for `CCN(c1ccccc1)S(=O)(=O)c1cccc(C(=O)O)c1` was -2.9% (inactive).

On to `O=C(Cc1c[nH]c2ccccc12)N/N=C/c1cccc(F)c1`, for which the inhibition is -1% (inactive). In the case of `C/C(CC(=O)Nc1ccc(Cl)cc1)=N\NC(=O)C(=O)NCCO` it was -12.4% (inactive).

Source of the values: PubChem BioAssay AID1012 (Sanford-Burnham Center for Chemical Genomics, 2008).
